# Compounds with a hit are over-represented: about 11% of the library has one in this group of screens.
# ALDH1A1 inh: inhibitors of human aldehyde dehydrogenase 1A1; 220,000 tested, 7.3% active; P00352; Potency, µM (highest dose often 75.3 µM), without a hit: at the highest dose activity, negative = inhibition, hits mostly inhibitors; AID 1030; Purified ALDH1A1, NADH fluorescence, propionaldehyde substrate;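 further: potency means the concentration at half of the fitted maximal effect; plate controls were no enzyme wells and a reference inhibitor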
# PNC inhibitor: blocks assembly of the perinucleolar compartment; PC3M PTB-GFP, PNC prevalence imaging, 16 h; stronger effect = lower value; activity change (PNC), negative = inhibition, % at 10 µM; 140,000 tested, 3.1% active;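 active means readout at or below -70, meaning at least 70% loss of cells showing the perinucleolar compartment, a nuclear body marking cancer cells; inconclusive means readout between -30 and a set limit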;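 further: plate controls were DMSO wells for no effect and camptothecin positive control wells for full effect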
#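 Read-out is percentage of cells bearing a perinucleolar compartment, from automated 20x imaging of fixed, Hoechst-stained PC3M PTB-GFP cells. Cells were seeded 4 h, then exposed 16 h to compound (23 nl of library stock) in duplicate plates.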
# HttQ103 aggreg: reduces HttQ103-GFP aggregates in PC12 cells. Potency, µM (top dose mostly 46.1 µM), without a hit: at the top dose activity change, negative = inhibition, most hits filed as inhibitors. AID 1688. PC12 HttQ103-GFP aggregates, Acumen cytometry, 40 h. 220,000 tested, 1.1% active; active means well fitted curve in the direction sought with a large enough effect; inconclusive means small, poorly fitted or top-dose-only effect, or another doubt; inactive means no such curve, though single readings can be large; an effect the other way counts as inactive or inconclusive; further: potency means the concentration at half of the fitted maximal effect; on the % scale 0 is the no-effect control and ±100 the full control effect; nearly all actives have a fitted effect of over 60% in size
#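 Using laser scanning cytometry, GFP-positive aggregates were counted after lysis of PC12 cells induced with 100 nM tebufenozide to express HTT exon 1 Q103–GFP. Compounds were tested in titration.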
# HTT cytoprotect: cytoprotection in Huntington HTT-Q103 PC12 cell model; AID 1471; PC12 HTT-Q103 induced, cytoprotection, ATP luminescence, 40 h; Potency, µM (highest dose often 56.4 µM), for inactives: cytoprotection (ATP increase), actives largely listed as activators; 230,000 tested, 0.14% active; active means well fitted curve in the direction sought with a large enough effect; inconclusive means small, poorly fitted or top-dose-only effect, or another doubt; inactive means no such curve, though single readings can be large; an effect the other way counts as inactive or inconclusive; further: potency means the concentration at half of the fitted maximal effect; % of control where 0% means no effect; nearly all actives have a fitted effect of over 45% in size
#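 Compounds added alongside 100 nM tebufenozide, which induces toxic Q103 huntingtin exon 1-GFP in stable PC12 cells; surviving cells quantified by luminescent ATP measurement. Medium: phenol red-free DMEM, 5% equine and 5% calf serum.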
# HPGD inh: blocks human HPGD enzyme activity; purified HPGD, NADH fluorescence kinetic, PGE2 substrate; Potency, µM, without a hit: at the top dose activity change, negative = inhibition, usual class: inhibitors; P15428; 150,000 tested, 4.3% active; further: potency means the concentration at half of the fitted maximal effect; on the % scale 0 is the no-effect control and ±100 the full control effect
# Target sequence (P15428 whole entry, looked up): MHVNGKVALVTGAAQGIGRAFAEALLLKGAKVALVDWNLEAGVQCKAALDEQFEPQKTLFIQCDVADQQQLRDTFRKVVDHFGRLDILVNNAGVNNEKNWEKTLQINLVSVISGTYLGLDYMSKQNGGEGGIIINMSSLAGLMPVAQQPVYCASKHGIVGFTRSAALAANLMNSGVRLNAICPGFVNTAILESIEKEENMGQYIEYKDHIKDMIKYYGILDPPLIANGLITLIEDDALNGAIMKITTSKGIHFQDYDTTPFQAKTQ
#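 20 nM HPGD preincubated 15 min at room temperature with compound in 50 mM Tris-HCl pH 8, 0.01% Tween 20. Started with 1 mM NAD+ and 30 uM prostaglandin E2; NADH fluorescence (360/450 nm) read 5 times over 30-s intervals, last minus first.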
# GoLoco inh red: blocks human Gai1 binding to RGS12 GoLoco peptide, red readout; P63096; Gai1:RGS12 GoLoco peptide FP, rhodamine, 10 min; Potency, µM (top dose mostly 61.6 µM), for the others: top-dose activity, negative = inhibition, actives largely listed as inhibitors; 230,000 tested, 0.44% active; AID 880; active means well fitted inhibition curve with a large enough effect, not every such curve was filed as active; inactive means no such curve, though single readings can be large or run the other way; further: potency means the concentration at half of the fitted maximal effect; on the % scale 0 is the no-effect control and ±100 the full control effect; nearly all actives have a fitted effect of over 30% in size
# Target sequence (P63096 whole entry, looked up): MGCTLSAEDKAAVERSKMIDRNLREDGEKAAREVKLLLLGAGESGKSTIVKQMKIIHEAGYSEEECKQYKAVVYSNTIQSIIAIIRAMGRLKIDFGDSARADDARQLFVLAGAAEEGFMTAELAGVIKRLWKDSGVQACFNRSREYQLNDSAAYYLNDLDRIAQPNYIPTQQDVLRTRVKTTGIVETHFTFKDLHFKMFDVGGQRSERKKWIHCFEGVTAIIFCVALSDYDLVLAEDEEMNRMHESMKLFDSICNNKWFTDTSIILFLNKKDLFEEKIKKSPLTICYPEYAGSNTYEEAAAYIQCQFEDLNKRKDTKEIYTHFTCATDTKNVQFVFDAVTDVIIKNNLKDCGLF
# * = called active by the depositor; u = inconclusive; x = not tested or not shown; [ ] = dose if it differs, or a comment. Unless noted, the call rests on the fitted dose curve; in most records, active means well fitted inhibition curve with a large enough effect (not every such curve was filed as active); inconclusive means small, poorly fitted or top-dose-only effect, or another doubt; inactive means no such curve, though single readings can be large or run the other way.
SMILES,ALDH1A1 inh,PNC inhibitor,HttQ103 aggreg,HTT cytoprotect,HPGD inh,GoLoco inh red
COc1ccccc1S(=O)(=O)Nc1ccc(-c2nnc3n2CCCCC3)cc1,u,54.2,-7.7%,4.1%,31.6µM*,3.8%
O=S(=O)(Nc1ccc2c3c(cccc13)CC2)c1ccc(F)cc1,12.6µM*,-15.6,-27.5%,-29.2%,-15.3%,29.5%
CCN(CC)C(=O)c1ccccc1NS(C)(=O)=O,5.8%,x,-4.7%[9.22 µM],4.3%[10 µM],x,-11.0%
C/C(=N\NC(=O)CC1(C)OCCO1)c1cccs1,11.4%,-88.4*,-0.4%,10.1%[10 µM],-4.0%,-2.4%
CC(C)CNc1nc(N)[nH]c(=O)c1NC=O,21.6%[13.5 µM],x,x,-2.8%[10 µM],-7.2%,2.2%[14.2 µM]
CC1CCCC(NC(=O)COC(=O)Cc2ccc(Br)cc2)C1C (stereo not given),6.8%,x,6.9%,-4.8%,x,3.2%
O=C(Nc1ccc(S(=O)(=O)Nc2nccs2)cc1)c1ccc(F)c(S(=O)(=O)N2CCOCC2)c1,5.01µM*,x,1.3%,x,x,12.9%
CCSc1ccccc1C(=O)N1CCN(c2ccc([N+](=O)[O-])cc2)CC1,14.1µM*,x,12.6%[9.22 µM],8.0%[10 µM],x,-5.7%
O=[N+]([O-])c1ccc2[nH]nc(-c3ccccc3)c2c1,2.3%,15.7,-9.0%,-3.9%[0.074 µM],14.1µM*,7.9%
Cc1c(O)ccc(C(=O)COc2ccc(F)cc2)c1O,17.8µM*,-21.4,u,-24.6%,x,x
Cc1oc(-c2cc(F)ccc2F)nc1CN1CCN(c2ncnc3ccccc23)CC1,7.94µM*,x,4.8%[9.22 µM],32.4%[10 µM],x,21.4%
Cc1nc2c3c(sc2c(=O)[nH]1)NC(=O)CC3c1ccccc1Cl (stereo not given),x,x,-0.5%[9.22 µM],-12.7%[10 µM],x,3.6%
O=C(C1CCC(CNS(=O)(=O)c2cccc3cccnc23)CC1)N1CCc2ccccc21 (stereo not given),1.26µM*,-20.0,u,-43.1%,u,9.8%
CCCCNC(=O)Nc1cc(C(=O)OC)ccc1Cl,7.9%,-18.2,1.8%,6.4%,1.5%,-6.3%
Cc1ccc(OCCn2cc(C(=S)N3CCCC3)c3ccccc32)cc1C,u,-106.1*,u,-13.6%[10 µM],-10.4%,10.4%
CCCCc1nnc(NC(=O)COc2ccc3c(C)cc(=O)oc3c2)s1,u,x,4.1%[9.22 µM],5.2%[10 µM],x,3.1%
Cc1ccc(S(=O)(=O)Nc2ccc(O)c(C(=O)O)c2)c(C)c1,u,x,x,x,-8.9%,x
CCOC(=O)C1CCN(C(=O)N(C)C)CC1,5.8%,u,0.3%,-11.4%[10 µM],-17.4%,-35.6%
CCCCC[C@H](O)/C=C/C=C\C/C=C\C=C\[C@@H](O)CCCC(=O)O,3.4%,x,x,1.2%,-7.0%,0.4%
Cc1cccc(C)c1NC(=O)NC1CC2CCC(C1)N2Cc1cccs1 (stereo not given),-17.8%,-83.5*,-7.7%,6.3%[10 µM],-3.4%,-11.2%
CCOC(=O)C1CCN(CC(=O)Nc2cc(C)nn2-c2nc3ccccc3s2)CC1,-1.6%,5.8,0.2%,-16.9%,-0.1%,2.6%
CCN(CC)S(=O)(=O)c1ccc(N2CCOCC2)c(NS(=O)(=O)c2cc(C(C)(C)C)ccc2C)c1,14.1µM*,u,0.1%,u,-15.1%,-3.4%
COC(=O)/C(=C/c1ccco1)NC(=O)c1ccc(Br)o1,20µM*,x,17.8%,x,x,10.7%
CCCn1c(-c2ccc(F)cc2)nc2c(NC3CCN(Cc4ccccc4)CC3)nc(C)nc21,u,x,x,-107.1%,u,-2.8%
CSc1ccccc1-c1n[nH]c(=S)o1,22.4µM*,x,-5.0%,12.8%[10 µM],x,11.2%
SMILES,ALDH1A1 inh,PNC inhibitor,HttQ103 aggreg,HTT cytoprotect,HPGD inh,GoLoco inh red
Cc1ccc(NC(=O)CSc2nnc(-c3cccnc3)n2-c2ccc(C)cc2)cc1,5.9%,4.1,-10.9%,21.2%[10 µM],-13.4%,8.5%
Cc1ccc(S(=O)(=O)N2CCOCC2)cc1C(=O)N1CCOCC1,-9.4%,-3.9,13.0%[9.22 µM],-2.4%,-5.1%,-5.7%
COc1ccc(CNC(=O)C2CCC(CNc3c(N4CCCCC4)c(=O)c3=O)CC2)cc1 (stereo not given),x,x,-6.6%[9.22 µM],12.4%[10 µM],x,-0.7%
Cc1ccc(C(=O)COC(=O)CCC(=O)NC2CCCCC2)cc1[N+](=O)[O-],-9.3%,x,-0.8%,24.8%,x,-1.1%
Cc1cccc(NC(=O)c2onc3c2CCCC3)c1C,-7.9%,-27.3,-4.4%,-18.6%,-11.9%,-12.4%
O=C(/C=C/c1ccccc1)N1CCN(c2c(Cl)cccc2[N+](=O)[O-])CC1,u,u,u,20.4%[10 µM],14.1µM*,-0.6%
CCCCCCCCCCCCCCCC(=O)NCC(=O)O,-0.5%,x,x,x,-1.8%,-3.5%
CCOC(=O)N1CCN(CC(=O)c2ccc3c(c2)CCN3C(C)=O)CC1,25.1µM*,8.1,-0.3%,-13.3%,-2.6%,4.7%
C[N+](C)(C)[C@@H](C1=CCCC1=O)c1ccccc1,x,x,x,15.1%[10 µM],x,x
COc1ccc(C)cc1-n1nnnc1SCn1nnc2ccccc2c1=O,17.8µM*,-15.9,u,15.6%[10 µM],-14.7%,0.3%
O=C(NNC1CC(=O)N(c2cccc(Cl)c2)C1=O)c1cccs1 (stereo not given),u,18.4,27.1%,13.6%[10 µM],-6.4%,-4.5%
CCCCc1cc2c(cn1)=C(OC(=O)CCC(=O)OC)C(C)(OC(=O)CC)C(=O)C=2 (stereo not given),u,x,x,0.3%[10 µM],-6.3%,-7.7%[14.2 µM]
COc1ccc(-c2n[nH]c(=S)n2-c2ccc3c(c2)OCCO3)cc1,-8.8%,-10.7,27.5%,x,25.1µM*,5.2%
S=c1ccss1,2.24µM*,x,x,x,6.31µM*,-6.1%
Cc1cccc(C)c1NC(=O)c1ccc(-c2ccc(Cl)cc2Cl)o1,-7.8%,31.5,11.2µM*,-18.9%,-13.6%,-4.4%
Cc1cc(C)cc(-c2nnc(SCC(=O)c3ccc4c(c3)OCCO4)o2)c1,-1.6%,-28.8,-4.6%,4.4%[10 µM],-5.4%,3.4%
